Data published in PubChem BioAssay (NCI).
About 83,000 compounds went through this panel and 20% of them were active in at least one assay; those are over-represented in the sample as a whole.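 48-hour exposure, single concentration, 96-well plates; percent growth endpoint where 0 means no net growth. Active: below 10.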 Values without a mark were called inactive. Activity calls are given as the source filed them.

Tests used:
Assay in all cases: NCI-60 one-dose screen, 48 h (100 = growth as untreated, 0 = no growth, -100 = all killed)
Conditions in all cases: 10 µM unless noted
SK-MEL-2 melanoma = system: SK-MEL-2 melanoma
EKVX NSCLC = system: EKVX NSCLC
SN12C renal = system: SN12C renal
UO-31 renal = system: UO-31 renal
TK-10 renal = system: TK-10 renal
ACHN renal = system: ACHN renal
CAKI-1 renal = system: CAKI-1 renal
A498 renal = system: A498 renal
CCRF-CEM leukemia = system: CCRF-CEM leukemia
MOLT-4 leukemia = system: MOLT-4 leukemia

Row | Structure (SMILES) | growth (SK-MEL-2 melanoma) | growth (EKVX NSCLC) | growth (SN12C renal) | growth (UO-31 renal) | growth (TK-10 renal) | growth (ACHN renal) | growth (CAKI-1 renal) | growth (A498 renal) | growth (CCRF-CEM leukemia) | growth (MOLT-4 leukemia)
1 | COc1ccc(CN2C(=O)/C(=C\c3cc(OC)c(OC)c(OC)c3)c3ccccc32)cc1 | -41% (active) | 5.9% (active) | 12.8% | 5.84% (active) | 25.2% | -59.5% (active) | -53.9% (active) | 52.7% | 5.62% (active) | 1.82% (active)
2 | CCN(CC)CCCNC(=O)c1ccc(N)cc1 | 99% | 104% | 103% | 78.8% | 97.8% | 97.3% | 107% | 66.3% | -34.9% (active) | 85.3%
3 | COc1ccc2cc(-c3ccc(C(=O)NN)c(C)n3)ccc2c1 | 102% | 99.5% | 96.6% | 83.5% | 95.6% | 103% | 103% | 90.7% | 91.3% | 74%
4 | CC(=O)c1ccc2c(c1)CCN2 | 104% | 117% | 96.7% | 94.2% | 98.1% | 100% | 111% | 117% | 94.9% | 94.2%
5 | Cc1cc(NS(=O)(=O)c2ccccc2)c(OS(=O)(=O)c2ccccc2)cc1C | 118% | 104% | 94% | 73.6% | 119% | 104% | 109% | 89.2% | 97.5% | 88.5%
6 | COc1cc2oc3cc(C)oc(=O)c3c2cc1OC | 97.2% | 102% | 92.8% | 82.7% | 96.7% | 94% | 86.4% | 86.3% | 112% | 95%
7 | CSc1ncc(C)c(Nc2ccc(Cl)cc2)n1 | 103% | 77.4% | 102% | 76.4% | 95.6% | 103% | 91% | 88.5% | 96.5% | 82.5%
8 | CCCCCCNc1cc(C)nc2ccc(OC)cc12 | 73.7% | 65.7% | 67.9% | 40.4% | 80.4% | 76.4% | 70.9% | 22% | 60.7% | 50.4%
9 | Cc1nc(Nc2ccc(N)cc2)c2ccccc2n1 | 101% | 101% | 93.1% | 81.4% | 110% | 80.1% | 91.2% | 97.3% | 86.2% | 100%
10 | C[N+](C)(C)CCOC(OCC[N+](C)(C)C)(c1ccccc1)c1ccccc1 | 99.4% | 111% | 99.9% | 89.1% | 109% | 97.6% | 101% | 113% | 105% | 102%
11 | COc1cc(/C=C/C(=O)c2cccc(-n3cc(-c4ccccc4)[nH]c3=O)c2)cc(OC)c1OC | -64.5% (active) | 17% | 10.4% | -45.2% (active) | -5.4% (active) | -64.9% (active) | 12.2% | 33.2% | 3.61% (active) | -12.6% (active)
12 | COc1cc(C(=O)/C=C/c2c(-c3ccc(F)cc3)nc3ncccn23)cc(OC)c1OC | 30.1% | 52.3% | 60.8% | 35.7% | 78.2% | 47% | 16.2% | 69.9% | 18.9% | 50.7%
13 | Cc1nn(-c2ccccc2)c2c1C(c1ccc([N+](=O)[O-])cc1)C(C#N)=C(N)O2 (stereo not given) | 123% | 115% | 101% | 70.4% | 141% | 108% | 115% | 111% | 90.3% | 101%
14 | CC(C)CCC[C@@H](C)[C@H]1CCC2C3=CCn4c(=O)ccc(=O)n4C3CC[C@@]21C (stereo not given in full) | -57.4% (active) | -82.2% (active) | -97.7% (active) | -88.5% (active) | -83.1% (active) | -95.1% (active) | -91.6% (active) | -94.8% (active) | -2.44% (active) | -23.6% (active)
15 | C/C(Cc1ccc(Cl)cc1)=C(/c1ccc(Cl)cc1)c1ccc(OCCN(C)C)cc1 | 109% | 81.8% | 47.9% | 65% | 82.9% | 82.8% | 54.6% | 80.8% | 39.5% | 31.7%
16 | CC(C)OC(=O)OCOP(=O)(OCOC(=O)OC(C)C)C1CCCN(O)C1=O (stereo not given) | 28.5% | 47.8% | 5.75% (active) | 9.98% (active) | 2.39% (active) | 26.9% | 25.1% | 1.16% (active) | 10% | 22.5%
17 | C/C(=N\NC(=O)Cn1c(-c2ccc(S(C)(=O)=O)cc2)nc2cc(Cl)ccc21)c1ccc(Cl)cc1 | 91.1% | 76.6% | 84% | 62.7% | 101% | 85.8% | 74% | 89.8% | 76.2% | 61.5%
18 | Cc1nc2ccccc2c(/C=C/c2ccc(Cl)cc2)c1C(=O)/C=C/c1ccc(Cl)cc1 | -13.6% (active) | -11.9% (active) | -61.6% (active) | -86.2% (active) | -6.59% (active) | -90.3% (active) | -33.8% (active) | -75.5% (active) | 7.4% (active) | 5.06% (active)
19 | CC(=O)C(C(C)=O)c1nc2sc3cc(Cl)ccc3n2c(=N)c1C#N | 86.8% | 70.7% | 90% | 58.4% | 117% | 84% | 85.7% | 84.5% | 91.9% | 67%
20 | CC(=O)NCC(=O)Nc1ccc(-c2nnc3ccccn23)nc1.CC(=O)NCC(=O)Nc1ccc(-c2nnc3ccccn23)nc1.[Pt+2] | 91.4% | 110% | 106% | 106% | 103% | 103% | 115% | 101% | 93.3% | 96.9%
21 | CCCCCCN(CCCCCC)CC(O)c1cccc2ccc(Cl)cc12 (stereo not given) | 46.6% | 77.2% | 72.8% | 47.9% | 79.2% | 50.8% | 25.3% | 67.3% | 67.6% | 37.8%
22 | CC(C)(C)Nc1c(-c2c3ccccc3cc3ccccc23)nc2ccccn12 | 77.1% | 70.1% | 82.3% | 49.8% | 76% | 77.8% | 50.1% | 88.2% | 61.7% | 45.5%
23 | O=C1c2ccccc2C2(c3ccc(O)cc3)c3ccccc3Oc3cccc1c32 (stereo not given) | 25.4% | 45.7% | 37.5% | 45.7% | 84.3% | 43.4% | 45.9% | 47.1% | 14.8% | 24.8%
24 | Cn1ccc(Cc2cnc(N)s2)n1 | 97.4% | 106% | 104% | 86.2% | 88.7% | 99.8% | 93.6% | 94.2% | 100% | 93.3%
25 | CN(C)c1cnccn1 | 85.4% | 104% | 88.6% | 84.2% | 145% | 87.1% | 95.6% | 95.7% | 60.6% | 93.7%
26 | CC(C)n1nc(C#Cc2cccc(O)c2)c2c(N)ncnc21 | -76.9% (active) | -27.1% (active) | -44.3% (active) | -63.4% (active) | -87.4% (active) | -47.3% (active) | -66.8% (active) | -84.9% (active) | -21% (active) | -36.1% (active)
27 | CCCCNC(=O)c1cc(NCc2cc(O)ccc2O)ccc1O | 93.6% | 95% | 89.7% | 57% | 101% | 89.4% | 87.3% | 88.9% | 8.3% (active) | 61.5%
